A selection: hits, their analogues and other compounds. The true share with any hit is near 11%.
Tau fluor counter: counter-screen for tau fibril formation inhibitors. 0.93% of 280,000 active. tau K18 P301L Alexa594 fluorescence, heparin fibrillization. Potency, µM (titrated, usually from 57.7 µM), without a hit: at the top dose activity change, negative = decrease. AID 1463; further: potency means the concentration at half of the fitted maximal effect; nearly all actives have a fitted effect of over 55% in size
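Human K18 P301L tau (15 uM unlabeled plus 0.24 uM Alexa 594-labeled, final) in 100 mM sodium acetate pH 7 was mixed with compound and 20 uM heparin and incubated 6 hr at 37 C.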
Tau fibril ThT: inhibitors of human tau fibril formation, thioflavin T binding; recombinant tau K18 P301L (four-repeat tau fragment), heparin-induced fibrillization, ThT fluorescence; AID 1460; Potency, µM (top dose mostly 57.4 µM), for inactives: top-dose activity, negative = inhibition, most hits filed as inhibitors; 2.1% of 270,000 active; P10636; further: potency means the concentration at half of the fitted maximal effect; nearly all actives have a fitted effect of over 55% in size
Target sequence (P10636 561-689 P618L limits assumed): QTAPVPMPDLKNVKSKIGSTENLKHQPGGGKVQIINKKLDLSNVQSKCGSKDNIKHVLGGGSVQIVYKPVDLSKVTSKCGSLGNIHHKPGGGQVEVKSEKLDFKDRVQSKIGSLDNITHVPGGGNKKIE
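Recombinant human tau K18 fragment […] carrying P301L, 15 uM unlabeled plus 0.24 uM Alexa 594-labeled, was fibrillized with 20 uM heparin in 100 mM sodium acetate pH 7 for 6 hr at 37 C; 30 uM ThT fluorescence read after 1 hr.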
Tau FP inhib: tau fibrillization inhibition (FP); P10636; K18 P301L tau heparin fibrillization, Alexa594 FP, 6 h; Potency, µM (titrated, usually from 57.7 µM), for inactives: top-dose activity, negative = inhibition, actives largely listed as inhibitors; 0.39% of 280,000 active; further: potency means the concentration at half of the fitted maximal effect; nearly all actives have a fitted effect of over 55% in size
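K18 P301L tau (15 uM unlabeled/0.24 uM Alexa 594-labeled, final) + compound + heparin 20 uM final; 100 mM NaOAc pH 7; 6 hr 37 C; ThT 30 uM final added, 1 hr RT; FP ex 555/em 632 nm.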
Sfp inh: Sfp phosphopantetheinyl transferase inhibition; Q9F4F7; Biochemical Sfp PPTase activity, qHTS; Potency, µM, for the others: largest response in the series, negative = inhibition, actives largely listed as inhibitors; 3.5% of 310,000 active; AID 1490;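 further: the enzyme is Sfp with the accession as filed and its product quenches rhodamine fluorescence; potency means the concentration at half of the fitted maximal effect; 0% = enzyme reaction without inhibitor and -100% = no enzyme wells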
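Buffer: 50 mM Hepes-Na pH 7.6, 10 mM MgCl2, 0.01% Nonidet P-40, 0.01% BSA. Enzyme 15 nM, pre-exposed to compound 15 min; substrates then added and fluorescence change tracked over 30 min.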
FBPA coupling cs: counter-screen for Giardia aldolase inhibitors: coupling enzyme system; activity change, negative = inhibition, % at 58.2 µM, hits read low; 0.67% of 290,000 active; coupling enzyme system counterscreen, AmpLite Red fluorescence; in the data active means activity change below about -30%
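Fluorescence at 525 nm excitation and 598 nm emission measured inhibition of the coupled detection system without aldolase. Compounds (at 57.5 uM final) were preincubated 10 min at room temperature with coupling enzyme reagent before a 20 min substrate/AmpLite Red step.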
G9a inh: blocks human histone lysine methyltransferase G9a. Q96KQ7. G9a H3K9 monomethylation, AlphaScreen, 2 h. Potency, µM (highest dose often 102 µM), without a hit: at the highest dose activity, negative = inhibition, hits mostly inhibitors. 8.8% of 350,000 active; further: potency means the concentration at half of the fitted maximal effect; nearly all actives have a fitted effect of over 75% in size
Target sequence (Q96KQ7 913-1193 limits assumed): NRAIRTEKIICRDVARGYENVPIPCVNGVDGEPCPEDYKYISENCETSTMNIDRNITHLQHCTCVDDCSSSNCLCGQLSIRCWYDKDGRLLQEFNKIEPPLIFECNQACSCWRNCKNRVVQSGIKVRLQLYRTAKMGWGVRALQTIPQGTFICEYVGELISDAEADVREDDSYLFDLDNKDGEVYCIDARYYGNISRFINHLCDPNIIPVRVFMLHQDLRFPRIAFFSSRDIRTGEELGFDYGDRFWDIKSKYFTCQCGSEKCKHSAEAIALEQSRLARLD
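Quantitative HTS format: methyltransferase activity on a biotin-tagged H3K9 peptide is measured by AlphaScreen, using a rabbit anti-monomethyl-H3K9 antibody with streptavidin donor and anti-IgG acceptor beads. Final levels are 20 nM enzyme, 500 nM peptide, 20 uM SAM; 2 h RT.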
* = called active by the depositor; ? = inconclusive; · = no result given; [ ] = another dose, or the depositor's remark. Unless noted, the call rests on the fitted dose curve; in most records, active means well fitted curve in the direction sought with a large enough effect; inconclusive means small, poorly fitted or top-dose-only effect, or another doubt; inactive means no such curve, though single readings can be large; an effect the other way counts as inactive or inconclusive. Unless noted, on the % scale 0 is the no-effect control and ±100 the full control effect.

SMILES | Tau fluor counter | Tau fibril ThT | Tau FP inhib | Sfp inh | FBPA coupling cs | G9a inh
COc1ccc(/C=C/C(=O)OCC(=O)N2CC(=O)Nc3ccccc32)cc1S(=O)(=O)N1CCOCC1 | -5% | 2% | -5% | -1% | 2 | 56µM*
CCOC(=O)CCN1C(=O)[C@H]2[C@H]3[C@H](O)[C@H](O)C/C(=N/NC(=O)OCc4ccccc4)[C@H]3CC[C@@H]2C1=O | -2%[11.6 µM] | -9%[11.5 µM] | 4%[11.6 µM] | 14% | 4 | ·
O=[N+]([O-])c1cc(C(F)(F)F)ccc1NC1CCN(Cc2ccccc2)CC1 | -28% | · | 7% | -5% | -1 | 35µM*
CN(C)CCNC(=O)/C(=C/c1ccc(-c2cccc([N+](=O)[O-])c2)o1)NC(=O)c1ccccc1 | -7% | ? | 5% | -7% | -8 | -9%[59 µM]
C/C=C/Cn1c(SCc2ccccc2)nc2c1c(=O)[nH]c(=O)n2C | -1% | -12% | -2% | ? | 4 | 35µM*
COc1ccc(-c2cn3c(n2)sc2cc(C(=O)NCc4cccs4)ccc23)cc1 | 0% | -1% | -2% | · | · | -6%[59 µM]
Cc1cc(C)c2sc(N(CCCN(C)C)C(=O)c3ccc(S(=O)(=O)N(C)C4CCCCC4)cc3)nc2c1 | · | · | · | · | · | 35µM*
CCCCN(C)C(=O)C1CCC(CNS(=O)(=O)c2ccc(Cl)cc2)CC1 (stereo not drawn) | -5% | -1% | -8% | · | · | 4%[59 µM]
CCOC(=O)c1c(N/N=C/c2cccnc2)n[nH]c1C | -17% | -18% | -2% | -1% | -1 | 71µM*
COC(=O)[C@@H](NC(=O)O[C@@H]1C(=O)c2ccc(OC)cc2O[C@H]1c1ccc2c(c1)OCO2)C(C)C | -7% | -12% | 0% | -12% | 1 | ·
COCCn1c(=O)cnc2cnc(N3CCNCC3)nc21 | · | · | · | 14% | 1 | -41%[12.7 µM]
Cc1ccc(C(=O)Nc2cccc(NC(=O)c3ccc(C)c([N+](=O)[O-])c3)n2)cc1[N+](=O)[O-] | · | · | · | -22% | -1 | 8%
O=C(Nc1ccc2c(c1)OCCO2)c1ccccc1F | 6% | -8% | -2% | -11% | 1 | 25%[59 µM]
O=c1c(-c2nn[nH]n2)coc2ccc(Cl)cc12 | 7% | 6% | -1% | 10% | 7 | 28µM*
O=C(Oc1ccc(-c2cnc3ccccc3n2)cc1)c1cccc([N+](=O)[O-])c1 | -13% | ? | 3% | -11% | 1 | 8.9µM*
O=C(OC1Cc2c(O)cc(O)cc2OC1c1cc(O)c(O)c(O)c1-c1c(C2Oc3cc(O)cc(O)c3CC2OC(=O)c2cc(O)c(O)c(O)c2)cc(O)c(O)c1O)c1cc(O)c(O)c(O)c1 (stereo not drawn) | 14µM*[quencher] | 25µM* | ? | 45µM* | -11 | ·
CCNCc1nc2cc(Cl)ccc2c(=O)[nH]1 | -4% | -5% | -5% | ? | 0 | ?
COC(=O)c1sccc1NC(=S)Nc1cc(C)cc(C)c1 | -14% | -11% | -9% | -7% | 0 | -43%
CCCCC[n+]1ccn(-c2nc3ccccc3nc2[N-]S(=O)(=O)c2ccccc2)c1 | -5% | -2% | -3% | 35µM* | -22 | -34%
Cn1c(=O)n(C)c2cc(NS(=O)(=O)c3ccc(Cl)cc3)c(NCc3ccccc3)cc21 | ? | ? | -10% | · | · | 16µM*
CC1=C(C(=O)Nc2cccc(C(F)(F)F)c2)C2(CCCCCC2)OC1=O | -23% | 6% | -3% | · | · | 5%[59 µM]
CCOc1ccc(CNC(=O)CCS(=O)(=O)c2cc3c4c(c2)CCN4C(=O)CC3)cc1OC | -24% | ? | 0% | · | · | -8%[59 µM]
CN(C1CCS(=O)(=O)C1)S(=O)(=O)c1cccs1 (stereo not drawn) | · | · | · | · | · | 7%[0.501 µM]
O=C(CCc1nc2ccccc2s1)NC1CCOC1=O (stereo not drawn) | -15% | -10% | -4% | 12% | 0 | 40%[59 µM]
Cc1n[nH]c(=O)nc1NCCc1ccccc1 | -8% | -9% | 4% | 0% | 2 | 89µM*
SMILES | Tau fluor counter | Tau fibril ThT | Tau FP inhib | Sfp inh | FBPA coupling cs | G9a inh
COc1ccccc1CNC(=O)COC(=O)/C=C/c1ccc(OC(F)F)c(OC)c1 | · | · | · | · | · | 3%[0.501 µM]
CCC(=O)N1CCc2cc(Br)cc(S(=O)(=O)N3CCCC(C(=O)NCc4ccc(C)cc4)C3)c21 (stereo not drawn) | -17% | -7% | -2% | · | · | -22%[59 µM]
COc1ccccc1NC(=O)Cn1nc(-c2ccc(Cl)cc2)c2ccccc2c1=O | -25% | -15% | -3% | ? | 0 | 10µM*
Oc1ccc(N=Nc2ccccc2-c2nn[nH]n2)c(O)c1 | · | · | · | 15% | 2 | 35µM*
O=C(O)Cn1c2c(c3ccccc31)CSc1ccc(Cl)cc1-2 | · | · | · | 20µM* | 9 | ?
Cc1cccc(-n2c(=O)c3c4c(sc3n3c(=S)[nH]nc23)CCC4)c1 | -18% | -14% | -5% | ? | 3 | ?
COc1ccc(CCNC(=O)Cn2nnc(-c3ccc(C(F)(F)F)cc3)n2)cc1OC | -5% | 2% | -9% | · | · | 2%[59 µM]
Cn1c(N/N=C/c2cccs2)cc(=O)n(C)c1=O | -10% | ? | -3% | -17% | -27 | 50µM*
N[C@@H](CCCP(=O)(O)O)C(=O)O | 1% | 2% | 8% | 8% | 3 | ·
CCOC(=O)C(C)Nc1ncnc2onc(C)c12 (stereo not drawn) | -1% | 3% | -1% | · | · | 0%[59 µM]
O=C1COc2ccccc2N1Cc1c(F)cccc1Cl | · | · | · | 12% | -5 | 28%
Cc1ccc(CNC(=O)C(=O)Nc2c3c(nn2-c2ccc(F)cc2)CSC3)cc1 | 1% | -5% | -7% | · | · | 16%[59 µM]
CN(C)CCCN(C(=O)c1ccc(S(=O)(=O)N(C)C2CCCCC2)cc1)c1nc2ccc(Br)cc2s1 | · | · | · | 40µM* | · | ·
COc1ccccc1N1CCN(Cc2ccc(C(=O)O)cc2)CC1 | · | · | · | 20% | 1 | 7%
COc1ccccc1C(=O)Nc1ccc(-c2nnc(SCC(=O)O)n2C)cc1 | -6% | -24% | -8% | 7% | 6 | ?
CCOc1ccccc1-c1ccc(C(=O)NCc2ccccc2)o1 | -23% | ? | 2% | 3% | -1 | 50µM*
CC1(C)C(/C=C/C=C/C=C/C=C2\N(CCCCS(=O)(=O)O)c3ccc4ccccc4c3C2(C)C)=[N+](CCCCS(=O)(=O)[O-])c2ccc3ccccc3c21 | · | · | · | 50µM* | · | ?
O=c1c2ccccc2nnn1CSc1nnc2sc3ccccc3n12 | -4% | -13% | 0% | -9% | 2 | 7.1µM*
COc1ccccc1C(=O)NCCC(=O)NC(C)c1ccc(-n2ccnc2)cc1 (stereo not drawn) | · | · | · | · | · | 20µM*
CC(=O)Nc1ccc2cc3ccc(NC(C)=O)cc3nc2c1 | ? | 7.9µM* | 0% | -3% | -33* | ·
CCOC(=O)c1ccc(NC(=O)c2ccc(-c3cccc(Cl)c3C)o2)cc1 | ? | ? | ? | · | · | 2%[59 µM]
Cc1ccc(CC(=O)N(Cc2nc(-c3ccc(C)cc3)no2)C(C)C)cc1 | -18% | ? | 8% | · | · | 11%[59 µM]

Screening results deposited in PubChem by National Center for Advancing Translational Sciences (NCATS).
